High-throughput results (PubChem)
Hits are enriched below; roughly 7.5% of the tested compounds scored in any of these assays.
Luc counter: counter-screen: inhibitors of Kinase-Glo firefly luciferase; Potency, µM (top dose mostly 38.3 µM), without a hit: at the top dose activity change, negative = inhibition, most hits filed as inhibitors; actives 0.28% (n = 200,000); Q27757; Kinase-Glo luciferase, ATP luminescence, 8 min; further: on the % scale 0 is the no-effect control and ±100 the full control effect; nearly all actives have a fitted effect of over 60% in size
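Inhibition of Kinase-Glo luciferase light generation was assessed at 10 uM ATP in pH 7.2 imidazole buffer, with luminescence measured after eight minutes at ambient temperature.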
Rab9 promoter act: activates the Rab9 promoter; Huh7 Rab9 promoter-luciferase reporter, luminescence, 24 h; actives 2.8% (n = 320,000); Potency, µM (series often up to 9.22 µM), without a hit: at the highest dose activation, negative = inhibition, hits mostly activators; AID 485297; further: % of control where 0% means no effect; nearly all actives have a fitted effect of over 60% in size
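Using Huh7 cells stably transfected with Rab9 promoter–luciferase, compounds were incubated 24 h at 37 °C, 5% CO2; luciferase luminescence was read 10 min after reagent addition.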
NPC1 prom act: activators of NPC1 promoter | Huh7 NPC1 promoter luciferase reporter, 24 h | Potency, µM (doses to about 9.22 µM), inactives show at the top dose activation, hits mostly activators | actives 2.4% (n = 320,000); further: % of control where 0% means no effect; nearly all actives have a fitted effect of over 60% in size
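NPC1 promoter–luciferase Huh7 cells; 24 h compound; luminescence.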
FLuc modulator: inhibits or activates purified firefly luciferase, miR-21 counter-screen | purified FLuc, Km substrates, luminescence inhibition | Potency, µM (highest dose often 57.5 µM), for inactives: top-dose activity change, negative = inhibition, usual class: inhibitors | actives 6.9% (n = 360,000);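 further: plate controls were vehicle for no effect and reference inhibitor for full effect; nearly all actives have a fitted effect of over 55% in size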
Target sequence (P08659 whole entry, looked up): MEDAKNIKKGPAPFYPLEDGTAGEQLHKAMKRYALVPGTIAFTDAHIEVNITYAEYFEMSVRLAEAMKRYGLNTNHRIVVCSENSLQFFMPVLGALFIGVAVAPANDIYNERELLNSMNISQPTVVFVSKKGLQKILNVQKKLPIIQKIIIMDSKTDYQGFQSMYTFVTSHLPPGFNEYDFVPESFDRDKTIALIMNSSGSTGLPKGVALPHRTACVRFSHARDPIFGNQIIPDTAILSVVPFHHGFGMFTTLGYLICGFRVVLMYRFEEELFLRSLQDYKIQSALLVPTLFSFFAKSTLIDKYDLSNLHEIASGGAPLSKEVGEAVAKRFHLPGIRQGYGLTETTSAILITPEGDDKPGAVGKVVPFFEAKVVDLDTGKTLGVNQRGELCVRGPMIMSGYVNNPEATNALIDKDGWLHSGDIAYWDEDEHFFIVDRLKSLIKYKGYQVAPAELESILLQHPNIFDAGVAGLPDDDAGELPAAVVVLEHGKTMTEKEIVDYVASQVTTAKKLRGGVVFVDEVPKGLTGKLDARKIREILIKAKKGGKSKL
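Purified P. pyralis luciferase (10nM final) with 10uM D-luciferin and 10uM ATP (Km levels) in 50mM Tris acetate pH 7.5, 10mM Mg acetate, 0.01% Tween-20, 0.05% BSA; qHTS 6-point titration, ~60 µM downward; luminescence read.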
SMN2 splice enh: enhancers of SMN2 splice variant expression | HEK293 SMN2-luciferase splicing reporter, luminescence, 30-36 h | Potency, µM (titrated, usually from 46.1 µM), for inactives: top-dose activity change, positive = activation, most hits filed as activators | actives 2.8% (n = 210,000); further: % of control where 0% means no effect; nearly all actives have a fitted effect of over 55% in size
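HEK293 cells carry an SMN2 […]–luciferase reporter in which exon 7 inclusion puts luciferase in frame. Cells were plated 10-12 h before compound addition, then incubated 30-36 h at 37C. ONE-Glo luminescence was read; sodium butyrate at 4.5 mM final served as control.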
ELG1 genotoxic: inducers of genotoxicity in HEK293T ELG1-luciferase cells | HEK293T ELG1-luciferase reporter, luminescence, 16 h | Potency, µM (series often up to 46 µM), without a hit: top-dose activity change, positive = activation, hits mostly activators | actives 1.3% (n = 330,000); further: % of control where 0% means no effect; nearly all actives have a fitted effect of over 60% in size
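Quantitative HTS format in 1536-well plates. HEK293T ELG1-luciferase reporter cells receive test compound and are incubated 16 hr at 37 °C, 5% CO2; ONE-Glo added, 30 min room temperature, then luminescence read.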
* marks the source's active call; other numbers are inactive results; ? = inconclusive; . = no result shown; [ ] = remark or other dose. The call rests on the fitted dose curve; in most records, active means well fitted curve in the direction sought with a large enough effect; inconclusive means small, poorly fitted or top-dose-only effect, or another doubt; inactive means no such curve, though single readings can be large; an effect the other way counts as inactive or inconclusive. Potency means the concentration at half of the fitted maximal effect.

SMILES | Luc counter | Rab9 promoter act | NPC1 prom act | FLuc modulator | SMN2 splice enh | ELG1 genotoxic
N/C(=N\N=C/c1ccc(Br)cc1)N/N=C\c1ccc(Br)cc1 | 0% | ? | 1% | 11µM* | -8% | 2%
CN1CC(=O)N(CC(=O)Nc2cccc(C#N)c2)c2ccccc2C1=O | . | . | . | 0% | . | .
CCOC(=O)c1sc(NC(=O)c2cccnc2)c(C#N)c1C | -2% | 13% | 15% | 12µM* | -18% | 1%
COc1cccc(CNC(=O)Cn2c(C)c3cnn(-c4ccccc4)c(=O)c3c2C)c1 | . | . | . | -8% | 0% | .
CC1CN(C(=O)N2CCC(C(=O)NCCCc3ccccc3)CC2)c2ccccc2O1 (stereo unspecified) | . | . | . | 0% | . | .
CC#CCC1(C(=O)OC)C(=O)NC[C@H]1c1ccccc1 (stereo partly specified) | -1% | . | . | . | -7% | .
O=C(Nc1ccc([N+](=O)[O-])cc1)c1ccccc1F | 2% | 2.8µM* | ? | ? | 16µM* | 22%
O=C(/C=C/Nc1ccc(F)cc1Br)c1ccccc1 | ? | 0.11µM* | 0.5µM* | 0.085µM* | -45% | 0.16µM*
N#Cc1ccc(CS(=O)(=O)c2nnnn2-c2ccccc2)cc1 | -1% | . | . | . | 7% | .
O=C(/C=C/c1ccc2c(c1)OCCCO2)c1ccccc1O | ? | 1.8µM* | 3.2µM* | 0.27µM* | ? | 16µM*
Cn1c(O)c(C2=c3ccccc3=NC2=O)[nH]c1=S | -6% | 8% | 21% | -4% | 8% | -1%
CN(C(=O)CSc1nc2ccccc2n1CC(=O)N(C)c1ccc(F)cc1)c1ccccc1 | . | . | . | -3% | . | .
COc1c(C)cccc1C(=O)Nc1ccc(OCC(=O)N2CCOCC2)cc1C | . | -20% | -10% | 13µM* | . | 16%
COc1cc(OC)c(NC(=O)CC(C)S(=O)(=O)c2ccc3c(c2)NC(=O)CO3)cc1Cl (stereo unspecified) | . | . | . | -9% | . | .
COc1cc(/C=N/NC(=Nc2ccc(C)cc2)c2nc3ccccc3s2)ccc1O | -6% | ? | 28% | 2.7µM* | -9% | 2.6µM*
COCCN(C(=O)CCc1ccc(OC)cc1)c1nnc(-c2ccncc2)s1 | 0% | -2% | 0% | 0% | . | -1%
C[N+](C)(C)CC(=O)N1CCN(c2ccc3ccccc3n2)CC1 | . | -1% | 0% | 1% | . | 0%
Cc1ccc2oc(-c3ccc(Cl)c(NC(=O)c4ccc(OC(C)C)cc4)c3)nc2c1 | . | . | . | ? | 0% | .
CCn1cc(/C=N/NC(=O)c2ccc3c(c2)OCO3)cn1 | 1% | 11% | 0% | ? | 7% | 2%
O=C(CSc1nc2c([nH]c3ccccc32)c(=O)n1-c1ccc(Cl)cc1)NC1CCCCC1 | . | . | . | -1% | . | .
COc1ccc(OC)c(NC(=O)Cn2c(=O)n(-c3ccc(Cl)cc3)c(=O)c3c(C)c(C)sc32)c1 | . | . | . | 1% | 6% | .
Cc1sc(-n2c(C)cc(/C=C3\SC(=S)NC3=O)c2C)c(C#N)c1C | -6% | ? | -1% | 13µM* | 3% | 1%
COC(=O)c1c(-c2ccc(F)cc2)csc1NC(=O)C1CCCO1 (stereo unspecified) | 0% | 23% | 17% | 27µM* | 0% | 7%
CCOC(=O)c1c(C)[nH]c(N=Nc2cc(C(=O)O)cc(C(=O)O)c2)c1C | . | 8% | -2% | 17µM* | . | 2%
COc1ccc(Cl)cc1C(=O)NC1=NCCS1 | . | 14% | 0% | ? | . | 3%
Cc1cc(NC(=O)c2cccc(Br)c2)n[nH]1 | . | ? | ? | 19µM* | . | ?
O=C1C(C=Nc2ccccc2O)=C(O)c2ccccc21 | 10µM* | ? | ? | ? | 35µM* | 17%
COc1ccc2oc(C(=O)Nc3nc(C)cs3)c(C)c2c1 | . | 5.6µM* | 2.5µM* | 0.6µM* | . | ?
